Measurements reported in article PMC7862700, “An all-to-all approach to the identification of sequence-specific readers for epigenetic DNA modifications on cytosine”.

Columns and labels:
Assay in all cases: DAPPL (digital affinity profiling via proximity ligation, sequencing); 10 mM Tris-HCl pH 7.5, 50 mM NaCl, 1 mM DTT, 4% glycerol, room temperature, 30 min; GST-TFs on glutathione beads, 16-mer random dsDNA library, 0.1% formaldehyde crosslink after washing; high values mean tight binding
Settings in all cases: protein: recombinant; tags: N-terminal GST; dsDNA, one strand shown
[1] = biological target: T1, FLI1 (Homo sapiens, UniProt Q01543 1-452)
T1 sequence: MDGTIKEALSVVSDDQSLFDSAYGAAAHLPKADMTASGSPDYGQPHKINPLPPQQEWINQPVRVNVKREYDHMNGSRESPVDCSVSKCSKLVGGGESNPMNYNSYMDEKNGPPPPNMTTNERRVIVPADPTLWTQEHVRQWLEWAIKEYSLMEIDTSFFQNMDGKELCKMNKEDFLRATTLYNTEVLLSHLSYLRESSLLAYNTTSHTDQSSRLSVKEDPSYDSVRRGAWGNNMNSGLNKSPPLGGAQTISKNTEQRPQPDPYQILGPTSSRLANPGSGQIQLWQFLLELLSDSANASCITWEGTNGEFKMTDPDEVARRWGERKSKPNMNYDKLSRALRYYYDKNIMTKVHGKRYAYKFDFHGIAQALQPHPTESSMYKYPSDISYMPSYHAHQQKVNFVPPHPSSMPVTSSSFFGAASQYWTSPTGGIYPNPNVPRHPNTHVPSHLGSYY
In short: (§1)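 Human transcription factors carrying a GST fusion were produced in yeast, bound to glutathione beads, tagged with DNA barcodes and pooled together with a tag-only sample. Each pool was held with 200 nmole of a random double-stranded 16-mer DNA library in Tris/NaCl/DTT/glycerol buffer for 30 min at room temperature, then washed, crosslinked in 0.1% formaldehyde, proximity-ligated with BsaI/T4 ligase (1 h, 37 °C), PCR-amplified and sequenced on an Illumina NextSeq500. Binding signal is the read frequency of each hexamer for a given factor divided by its frequency in the tag-only sample.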

[2] = biological target: T2, GABPA (Homo sapiens, UniProt Q06546 1-454)
T2 sequence: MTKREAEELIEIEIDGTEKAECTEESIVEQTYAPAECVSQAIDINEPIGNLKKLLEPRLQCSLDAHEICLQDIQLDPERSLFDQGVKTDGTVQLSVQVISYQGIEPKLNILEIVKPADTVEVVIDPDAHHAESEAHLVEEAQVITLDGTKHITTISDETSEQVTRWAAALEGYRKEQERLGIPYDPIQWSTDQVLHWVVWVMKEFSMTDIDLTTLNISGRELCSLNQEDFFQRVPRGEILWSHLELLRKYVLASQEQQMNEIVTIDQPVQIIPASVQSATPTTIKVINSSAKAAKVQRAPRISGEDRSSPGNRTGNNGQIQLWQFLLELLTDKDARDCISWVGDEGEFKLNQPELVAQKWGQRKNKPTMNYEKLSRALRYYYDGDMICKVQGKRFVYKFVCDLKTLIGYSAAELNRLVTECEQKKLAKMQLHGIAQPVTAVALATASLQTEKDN
In short: as §1

[3] = biological target: ELF1 (Homo sapiens, UniProt P32519 1-619)
ELF1, sequence (P32519 whole entry): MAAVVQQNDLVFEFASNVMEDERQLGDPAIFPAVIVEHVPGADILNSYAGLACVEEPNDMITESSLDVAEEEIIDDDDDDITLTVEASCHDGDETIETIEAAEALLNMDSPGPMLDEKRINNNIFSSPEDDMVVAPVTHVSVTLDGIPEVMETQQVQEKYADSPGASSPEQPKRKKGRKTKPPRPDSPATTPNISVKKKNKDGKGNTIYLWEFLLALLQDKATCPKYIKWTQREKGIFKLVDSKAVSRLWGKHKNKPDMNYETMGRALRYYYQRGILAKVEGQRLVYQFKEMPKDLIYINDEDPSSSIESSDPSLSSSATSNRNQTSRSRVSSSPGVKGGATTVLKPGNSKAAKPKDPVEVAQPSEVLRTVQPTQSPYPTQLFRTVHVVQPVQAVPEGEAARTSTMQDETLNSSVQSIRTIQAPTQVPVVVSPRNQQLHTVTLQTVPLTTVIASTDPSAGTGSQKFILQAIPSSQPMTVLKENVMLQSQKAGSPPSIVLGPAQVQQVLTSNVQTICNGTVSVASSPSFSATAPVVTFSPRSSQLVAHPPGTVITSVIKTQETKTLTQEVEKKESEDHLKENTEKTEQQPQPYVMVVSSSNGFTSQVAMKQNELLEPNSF
In short: as §1

[4] = biological target: T3, EHF (Homo sapiens, UniProt Q9NZC4 1-300)
T3 sequence: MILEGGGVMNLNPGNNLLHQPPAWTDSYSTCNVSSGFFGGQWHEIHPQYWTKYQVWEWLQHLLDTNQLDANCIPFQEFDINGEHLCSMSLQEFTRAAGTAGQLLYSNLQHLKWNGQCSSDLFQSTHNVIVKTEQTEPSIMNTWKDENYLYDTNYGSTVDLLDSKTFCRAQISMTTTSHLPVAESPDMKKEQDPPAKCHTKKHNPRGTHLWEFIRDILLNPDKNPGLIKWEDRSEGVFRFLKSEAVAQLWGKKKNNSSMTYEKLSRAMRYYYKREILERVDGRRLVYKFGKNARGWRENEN
In short: as §1

[5] = biological target: SPIB (Homo sapiens, UniProt Q01892 1-262)
SPIB, sequence (Q01892 whole entry): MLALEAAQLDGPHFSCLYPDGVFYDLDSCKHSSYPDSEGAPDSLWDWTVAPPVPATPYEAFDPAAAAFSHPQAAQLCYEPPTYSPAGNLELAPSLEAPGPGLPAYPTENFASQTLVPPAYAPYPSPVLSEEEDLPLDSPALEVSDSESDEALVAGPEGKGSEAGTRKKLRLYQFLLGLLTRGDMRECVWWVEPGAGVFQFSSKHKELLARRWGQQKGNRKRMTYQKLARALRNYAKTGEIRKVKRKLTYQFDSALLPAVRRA
In short: as §1

[6] = biological target: T4, ELK3 (Homo sapiens, UniProt P41970 1-407)
T4 sequence: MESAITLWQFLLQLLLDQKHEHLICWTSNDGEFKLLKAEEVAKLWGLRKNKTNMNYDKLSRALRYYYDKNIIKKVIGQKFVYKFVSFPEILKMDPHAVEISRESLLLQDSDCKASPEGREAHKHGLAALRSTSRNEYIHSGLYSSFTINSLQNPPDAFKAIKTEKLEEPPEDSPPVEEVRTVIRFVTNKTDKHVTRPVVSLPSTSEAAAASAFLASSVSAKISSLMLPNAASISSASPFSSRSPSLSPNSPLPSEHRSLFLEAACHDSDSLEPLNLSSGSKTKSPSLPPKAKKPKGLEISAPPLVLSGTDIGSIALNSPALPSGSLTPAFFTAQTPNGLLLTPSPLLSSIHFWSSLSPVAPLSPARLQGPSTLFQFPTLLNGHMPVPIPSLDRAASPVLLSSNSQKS
In short: as §1

[7] = biological target: ETV5 (Homo sapiens, UniProt P41161 1-510)
ETV5, sequence (P41161 whole entry): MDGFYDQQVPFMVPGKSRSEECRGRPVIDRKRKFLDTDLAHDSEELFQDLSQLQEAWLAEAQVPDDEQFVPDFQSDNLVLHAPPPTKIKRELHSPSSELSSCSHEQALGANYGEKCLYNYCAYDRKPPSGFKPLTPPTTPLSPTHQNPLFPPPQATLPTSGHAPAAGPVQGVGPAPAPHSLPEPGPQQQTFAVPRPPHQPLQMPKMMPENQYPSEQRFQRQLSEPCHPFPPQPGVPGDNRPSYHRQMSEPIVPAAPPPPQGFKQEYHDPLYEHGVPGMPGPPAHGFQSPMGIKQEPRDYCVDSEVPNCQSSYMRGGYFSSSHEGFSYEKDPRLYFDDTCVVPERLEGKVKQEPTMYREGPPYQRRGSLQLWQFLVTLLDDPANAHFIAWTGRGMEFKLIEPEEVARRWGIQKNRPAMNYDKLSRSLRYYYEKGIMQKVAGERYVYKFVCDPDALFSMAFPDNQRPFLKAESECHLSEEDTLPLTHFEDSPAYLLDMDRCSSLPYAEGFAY
In short: as §1

[8] = biological target: T5, SPIC (Homo sapiens, UniProt Q8N5J4 1-248)
T5 sequence: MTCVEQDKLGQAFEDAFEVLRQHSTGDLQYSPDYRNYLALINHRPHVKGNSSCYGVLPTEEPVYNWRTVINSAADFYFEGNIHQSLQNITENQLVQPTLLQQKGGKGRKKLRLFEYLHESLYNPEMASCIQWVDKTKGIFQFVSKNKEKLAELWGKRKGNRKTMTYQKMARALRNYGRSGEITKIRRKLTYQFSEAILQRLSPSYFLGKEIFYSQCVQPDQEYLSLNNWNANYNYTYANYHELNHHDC
In short: as §1

[9] = biological target: ELF4 (Homo sapiens, UniProt Q99607 1-663)
ELF4, sequence (Q99607 whole entry): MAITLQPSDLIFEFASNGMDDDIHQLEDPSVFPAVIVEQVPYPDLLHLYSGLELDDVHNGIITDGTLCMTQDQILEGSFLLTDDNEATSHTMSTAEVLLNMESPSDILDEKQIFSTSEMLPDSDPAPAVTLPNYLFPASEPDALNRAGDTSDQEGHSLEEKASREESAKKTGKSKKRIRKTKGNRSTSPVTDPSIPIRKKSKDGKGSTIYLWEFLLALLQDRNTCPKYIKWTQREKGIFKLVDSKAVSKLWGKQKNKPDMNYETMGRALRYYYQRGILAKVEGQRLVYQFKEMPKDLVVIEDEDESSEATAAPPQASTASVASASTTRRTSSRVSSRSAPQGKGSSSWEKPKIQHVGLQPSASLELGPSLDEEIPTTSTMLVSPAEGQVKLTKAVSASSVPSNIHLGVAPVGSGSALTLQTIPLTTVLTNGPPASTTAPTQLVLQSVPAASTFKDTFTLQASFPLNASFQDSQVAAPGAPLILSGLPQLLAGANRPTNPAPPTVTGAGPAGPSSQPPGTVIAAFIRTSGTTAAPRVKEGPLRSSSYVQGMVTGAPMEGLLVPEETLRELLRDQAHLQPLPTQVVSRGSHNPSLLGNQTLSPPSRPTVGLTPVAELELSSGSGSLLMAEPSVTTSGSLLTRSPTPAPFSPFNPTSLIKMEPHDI
In short: as §1

[10] = biological target: T6, ERF (Homo sapiens, UniProt P50548 1-548)
T6 sequence: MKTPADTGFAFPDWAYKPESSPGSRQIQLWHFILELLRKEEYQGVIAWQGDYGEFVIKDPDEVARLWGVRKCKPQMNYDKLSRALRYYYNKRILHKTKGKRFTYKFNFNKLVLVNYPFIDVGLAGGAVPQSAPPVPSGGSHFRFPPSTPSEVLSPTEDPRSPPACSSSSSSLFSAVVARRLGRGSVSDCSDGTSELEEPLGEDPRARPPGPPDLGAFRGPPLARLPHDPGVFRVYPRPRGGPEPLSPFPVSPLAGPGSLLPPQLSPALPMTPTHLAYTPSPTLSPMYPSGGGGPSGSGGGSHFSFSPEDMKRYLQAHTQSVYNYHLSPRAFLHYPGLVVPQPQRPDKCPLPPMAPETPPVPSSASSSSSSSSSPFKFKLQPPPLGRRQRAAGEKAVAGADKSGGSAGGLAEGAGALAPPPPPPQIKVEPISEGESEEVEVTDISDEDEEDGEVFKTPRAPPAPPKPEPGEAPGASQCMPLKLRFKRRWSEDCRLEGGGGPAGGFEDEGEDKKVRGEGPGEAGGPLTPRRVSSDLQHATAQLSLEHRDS
In short: as §1

[11] = biological target: T7, ETS2 (Homo sapiens, UniProt P15036 1-469)
T7 sequence: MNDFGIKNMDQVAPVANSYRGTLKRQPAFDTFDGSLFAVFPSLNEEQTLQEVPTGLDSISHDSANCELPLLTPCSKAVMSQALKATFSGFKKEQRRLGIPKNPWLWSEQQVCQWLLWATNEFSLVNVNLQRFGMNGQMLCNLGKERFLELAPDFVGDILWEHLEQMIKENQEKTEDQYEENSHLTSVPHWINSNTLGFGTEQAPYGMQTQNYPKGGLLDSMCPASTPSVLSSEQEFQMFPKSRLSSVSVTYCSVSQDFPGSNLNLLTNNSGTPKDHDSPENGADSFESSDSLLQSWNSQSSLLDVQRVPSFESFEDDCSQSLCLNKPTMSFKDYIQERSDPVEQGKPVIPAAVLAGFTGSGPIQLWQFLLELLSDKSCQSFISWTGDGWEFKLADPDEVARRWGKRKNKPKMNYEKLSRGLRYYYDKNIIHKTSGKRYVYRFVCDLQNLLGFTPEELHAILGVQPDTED
In short: as §1

[12] = biological target: T8, SPDEF (Homo sapiens, UniProt O95238 1-335)
T8 sequence: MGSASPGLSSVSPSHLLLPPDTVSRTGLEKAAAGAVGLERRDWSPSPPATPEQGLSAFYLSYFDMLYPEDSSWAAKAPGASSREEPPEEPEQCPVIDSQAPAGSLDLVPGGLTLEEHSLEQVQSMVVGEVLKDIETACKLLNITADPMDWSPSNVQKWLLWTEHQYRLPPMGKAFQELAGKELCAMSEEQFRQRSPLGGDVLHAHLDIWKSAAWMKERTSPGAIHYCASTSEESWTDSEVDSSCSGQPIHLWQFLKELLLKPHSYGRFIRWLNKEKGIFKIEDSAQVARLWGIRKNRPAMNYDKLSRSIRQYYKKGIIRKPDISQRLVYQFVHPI
In short: as §1

[13] = biological target: ETV6 (Homo sapiens, UniProt P41212 1-452)
ETV6, sequence (P41212 whole entry): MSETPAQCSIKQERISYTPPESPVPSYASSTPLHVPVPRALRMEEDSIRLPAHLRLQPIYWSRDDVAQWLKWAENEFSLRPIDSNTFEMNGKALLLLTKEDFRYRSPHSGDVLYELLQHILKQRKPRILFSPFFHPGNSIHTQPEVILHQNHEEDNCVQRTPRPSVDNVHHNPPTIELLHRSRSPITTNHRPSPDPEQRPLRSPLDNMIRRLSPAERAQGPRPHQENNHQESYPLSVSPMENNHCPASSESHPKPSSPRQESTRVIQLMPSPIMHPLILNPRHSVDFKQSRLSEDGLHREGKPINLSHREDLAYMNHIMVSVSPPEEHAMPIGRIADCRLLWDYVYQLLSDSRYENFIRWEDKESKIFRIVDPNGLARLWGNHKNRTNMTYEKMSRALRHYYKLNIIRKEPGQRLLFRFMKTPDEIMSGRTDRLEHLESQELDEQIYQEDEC
In short: as §1

[14] = biological target: SPI1 (Homo sapiens, UniProt P17947 1-270)
In short: as §1

[15] = biological target: T9, FEV (Homo sapiens, UniProt Q99581 1-238)
T9 sequence: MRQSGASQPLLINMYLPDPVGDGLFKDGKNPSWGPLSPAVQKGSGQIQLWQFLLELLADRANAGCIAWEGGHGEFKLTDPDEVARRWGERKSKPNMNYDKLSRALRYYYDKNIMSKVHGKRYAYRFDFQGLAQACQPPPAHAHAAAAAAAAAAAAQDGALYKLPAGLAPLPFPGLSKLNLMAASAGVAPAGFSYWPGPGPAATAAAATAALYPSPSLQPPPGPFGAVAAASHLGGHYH
In short: as §1

Sequence | binding signal [1] | binding signal [2] | binding signal [3] | binding signal [4] | binding signal [5] | binding signal [6] | binding signal [7] | binding signal [8] | binding signal [9] | binding signal [10] | binding signal [11] | binding signal [12] | binding signal [13] | binding signal [14] | binding signal [15]
ACATAG | 1.12 fold enrichment (6-mer frequency, TF over GST control) | 1.03 fold enrichment (6-mer frequency, TF over GST control) | 1.07 fold enrichment (6-mer frequency, TF over GST control) | 1.07 fold enrichment (6-mer frequency, TF over GST control) | 1.01 fold enrichment (6-mer frequency, TF over GST control) | 1.07 fold enrichment (6-mer frequency, TF over GST control) | 1.08 fold enrichment (6-mer frequency, TF over GST control) | 1.02 fold enrichment (6-mer frequency, TF over GST control) | 1.04 fold enrichment (6-mer frequency, TF over GST control) | 1.11 fold enrichment (6-mer frequency, TF over GST control) | 1.05 fold enrichment (6-mer frequency, TF over GST control) | 1 fold enrichment (6-mer frequency, TF over GST control) | 1.07 fold enrichment (6-mer frequency, TF over GST control) | – | –
AGTGTA | 1.03 fold enrichment (6-mer frequency, TF over GST control) | – | – | 1.02 fold enrichment (6-mer frequency, TF over GST control) | – | – | 1.05 fold enrichment (6-mer frequency, TF over GST control) | 1.19 fold enrichment (6-mer frequency, TF over GST control) | – | – | – | – | 1.03 fold enrichment (6-mer frequency, TF over GST control) | 1.24 fold enrichment (6-mer frequency, TF over GST control) | 1.01 fold enrichment (6-mer frequency, TF over GST control)
